In PubChem BioAssay (NCATS):
Records with an inconclusive call do not appear. The source made the active and inactive calls. The call rests on the fitted dose curve; in most records, active means well fitted cell-killing curve with a large enough effect; inconclusive means small, poorly fitted or top-dose-only effect, or effect the other way; inactive means flat fitted curve, though single readings scatter.

How the values were obtained:
Assay in all cases: Primary qHTS to identify gynecologic anti-cancer compounds using libraries of approved drugs and bioactive compounds (AID 1345084); further: nearly all actives have a fitted effect of over 55% in size
Settings in all cases: Gynecologic cancer cell panel viability, ATPlite luminescence, 48 h; series mostly up to 57.5 µM
OV90 = system: OV90
Procedure, shortened: (§1)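 Luminescence from the ATPlite ATP-monitoring reagent indicates viable cell number; lower signal means cytotoxicity. Cells received compound 16 h after seeding and were exposed for 48 h across five concentrations.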

PA-1 = system: PA-1
Procedure, shortened: as §1

SKOV3 = system: SKOV3
Procedure, shortened: as §1

Tov-21-G = system: Tov-21-G
Procedure, shortened: as §1

Tov112D = system: Tov112D
Procedure, shortened: as §1
On the % scale 0 is the no-effect control and ±100 the full control effect.

COC(=O)c1c(C)cc(OC(=O)c2c(C)cc(OC)cc2OC)cc1O[C@@H]1O[C@H](CO)[C@@H](O)[C@H](O)[C@H]1O
inactive: Potency (OV90) | Potency (PA-1) | Potency (SKOV3) | Potency (Tov-21-G) | Potency (Tov112D)

O=c1[nH]ccc2cc(OC3CCNCC3)ccc12
inactive: Potency (OV90) | Potency (PA-1) | Potency (SKOV3) | Potency (Tov-21-G) | Potency (Tov112D)

COC(=O)C[C@H]1C(C)(C)[C@H](OC(=O)C(C)C)[C@@]2(O)C(=O)[C@]1(C)C1CC[C@]3(C)C(CC(=O)O[C@H]3c3ccoc3)[C@]13O[C@@H]32 (stereo not given in full)
inactive: Potency (OV90) | Potency (PA-1) | Potency (SKOV3) | Potency (Tov-21-G) | Potency (Tov112D)

CC1(C)CC[C@]2(C(=O)O[C@@H]3O[C@H](CO)[C@@H](O)[C@H](O)[C@H]3O)CC[C@]3(C)C(=CCC4[C@@]5(C)CC[C@H](O[C@@H]6O[C@H](C(=O)O)[C@@H](O)[C@H](O)[C@H]6O)[C@@](C)(CO)C5CC[C@]43C)C2C1 (stereo not given in full)
inactive: activity change, negative = cytotoxicity (OV90) 8.98% [at 11.6 µM] | activity change, negative = cytotoxicity (PA-1) 2.88% [at 11.6 µM] | activity change, negative = cytotoxicity (SKOV3) 0% [at 11.6 µM] | activity change, negative = cytotoxicity (Tov-21-G) 2.2% [at 11.6 µM] | activity change, negative = cytotoxicity (Tov112D) 2.24% [at 11.6 µM]

CC1(C)CC[C@]2(C(=O)O)CC[C@]3(C)C(=CCC4[C@@]5(C)CC[C@H](O[C@@H]6O[C@H](CO)[C@@H](O)[C@H](O)[C@H]6O[C@@H]6O[C@H](CO)[C@@H](O)[C@H](O)[C@H]6O)[C@@](C)(CO)C5CC[C@]43C)[C@@H]2C1 (stereo not given in full)
inactive: Potency (OV90) | Potency (PA-1) | Potency (SKOV3) | Potency (Tov-21-G) | Potency (Tov112D)

CC(=O)O[C@@H]1c2c(C)coc2C(=O)[C@@]23O[C@@H]2CC[C@H](C)[C@@]13C
inactive: Potency (OV90) | Potency (PA-1) | Potency (SKOV3) | Potency (Tov-21-G) | Potency (Tov112D)

CC(=O)O[C@@H]1c2c3c(cc(O)c2C(=O)O[C@@H]1C)O[C@@]1(C)[C@@H](O)C[C@H]2C(C)(C)C(=O)C=C[C@]2(C)[C@@H]1C3
inactive: Potency (OV90) | Potency (PA-1) | Potency (SKOV3) | Potency (Tov-21-G) | Potency (Tov112D)

COc1ccc(N2CCOCC2)c2sc(NC(=O)N3CCC(C)(O)CC3)nc12
inactive: Potency (OV90) | Potency (PA-1) | Potency (SKOV3) | Potency (Tov-21-G) | Potency (Tov112D)

O=C1NC(Cc2ccccc2)C(=O)N2CCCC12 (stereo not given)
inactive: Potency (OV90) | Potency (PA-1) | Potency (SKOV3) | Potency (Tov-21-G) | Potency (Tov112D)

CC1(C)CC[C@]2(C(=O)O[C@@H]3O[C@H](CO)[C@@H](O)[C@H](O)[C@H]3O)CC[C@]3(C)C(=CCC4[C@@]5(C)CC[C@H](O[C@@H]6O[C@H](C(=O)O)[C@@H](O)[C@H](O[C@@H]7O[C@H](CO)[C@H](O)[C@H](O)[C@H]7O)[C@H]6O)C(C)(C)C5CC[C@]43C)C2C1 (stereo not given in full)
inactive: activity change, negative = cytotoxicity (OV90) 1.32% [at 11.6 µM] | activity change, negative = cytotoxicity (PA-1) -14.7% [at 11.6 µM] | activity change, negative = cytotoxicity (SKOV3) 12.6% [at 11.6 µM] | activity change, negative = cytotoxicity (Tov-21-G) -0.142% [at 11.6 µM] | activity change, negative = cytotoxicity (Tov112D) -2.13% [at 11.6 µM]

COc1cc(O)c2c(c1)C1=CC(O)C(O)CC1(C)OC2=O (stereo not given)
inactive: Potency (OV90) | Potency (PA-1) | Potency (SKOV3) | Potency (Tov-21-G) | Potency (Tov112D)

C=CC(C)(CC/C=C(\C)C(=O)OC)OC1OC(COC(=O)CC(C)(O)CC(=O)O)C(OC2OC(CO)C(O)C(O)C2O)C(O)C1O (stereo not given)
inactive: Potency (OV90) | Potency (PA-1) | Potency (SKOV3) | Potency (Tov-21-G) | Potency (Tov112D)

C[C@H](NC(=O)CCc1nc2ccccc2c(=O)[nH]1)c1ccccc1
inactive: Potency (OV90) | Potency (PA-1) | Potency (SKOV3) | Potency (Tov-21-G) | Potency (Tov112D)

CC1=CC(=O)[C@H]2C(C)(C)CCC[C@]2(C)[C@@]1(O)CO
inactive: Potency (OV90) | Potency (PA-1) | Potency (SKOV3) | Potency (Tov-21-G) | Potency (Tov112D)

COC(=O)Cc1cc2c(c([N+](=O)[O-])c1)N(C(=O)CC[C@H](N)C(=O)O)CC2
inactive: Potency (OV90) | Potency (PA-1) | Potency (SKOV3) | Potency (Tov-21-G) | Potency (Tov112D)

C=C1[C@H](OC(C)=O)[C@H]2[C@@H](OC(C)=O)[C@](C)(OC(C)=O)C[C@]2(OC(C)=O)C(=O)[C@H](C)/C=C/C(C)(C)C(=O)[C@H](OC(=O)C(C)C)[C@H]1OC(C)=O
inactive: Potency (OV90) | Potency (PA-1) | Potency (SKOV3) | Potency (Tov-21-G) | Potency (Tov112D)

CC(=O)OC[C@]12[C@H](OC(C)=O)C(=O)[C@@H]3[C@@H](OC(C)=O)[C@@]14O[C@@]3(C)COC(=O)c1cccnc1[C@@H](C)[C@H](C)C(=O)O[C@@H]([C@H](O)[C@@H]2OC(C)=O)[C@]4(C)O
inactive: Potency (OV90) | Potency (PA-1) | Potency (SKOV3) | Potency (Tov-21-G) | Potency (Tov112D)

CNC12CC3C[C@@](C)(C1)C[C@](C)(C3)C2
inactive: Potency (OV90) | Potency (PA-1) | Potency (SKOV3) | Potency (Tov-21-G) | Potency (Tov112D)
